The results in this text go back to ChEMBL document CHEMBL1961873, “Compounds: GSK PKIS; Assays: Nanosyn kinase panel” (2012).

In test [1] the target is T1, Inhibitor of nuclear factor kappa-B kinase subunit epsilon (Homo sapiens) (UniProt Q14164).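 Also: reported values are averaged percent inhibition figures against human IKKε.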
T1 sequence (whole entry): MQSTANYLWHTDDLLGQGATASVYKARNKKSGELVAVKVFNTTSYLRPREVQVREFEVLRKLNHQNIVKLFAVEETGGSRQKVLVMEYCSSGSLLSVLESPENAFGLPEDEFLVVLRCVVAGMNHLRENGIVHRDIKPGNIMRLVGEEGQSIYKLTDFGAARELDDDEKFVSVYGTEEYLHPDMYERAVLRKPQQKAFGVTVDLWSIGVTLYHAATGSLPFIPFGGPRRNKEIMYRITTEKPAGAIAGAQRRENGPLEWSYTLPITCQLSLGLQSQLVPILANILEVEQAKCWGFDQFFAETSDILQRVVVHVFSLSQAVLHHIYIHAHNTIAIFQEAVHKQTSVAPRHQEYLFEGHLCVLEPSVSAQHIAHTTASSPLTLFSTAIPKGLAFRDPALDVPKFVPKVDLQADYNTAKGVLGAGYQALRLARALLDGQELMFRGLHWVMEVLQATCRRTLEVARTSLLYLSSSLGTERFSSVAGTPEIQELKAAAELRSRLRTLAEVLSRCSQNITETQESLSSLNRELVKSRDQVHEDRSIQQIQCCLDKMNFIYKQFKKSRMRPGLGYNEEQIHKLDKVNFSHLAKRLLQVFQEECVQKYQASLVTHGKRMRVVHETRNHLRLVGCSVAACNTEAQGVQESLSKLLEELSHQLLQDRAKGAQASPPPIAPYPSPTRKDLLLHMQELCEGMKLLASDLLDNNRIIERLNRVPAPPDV
The conditions noted are these: at 1 µM.

Test [2] concerns the target T2, Serine/threonine-protein kinase Nek1 (Homo sapiens) (UniProt Q96PY6).
T2 sequence (whole entry): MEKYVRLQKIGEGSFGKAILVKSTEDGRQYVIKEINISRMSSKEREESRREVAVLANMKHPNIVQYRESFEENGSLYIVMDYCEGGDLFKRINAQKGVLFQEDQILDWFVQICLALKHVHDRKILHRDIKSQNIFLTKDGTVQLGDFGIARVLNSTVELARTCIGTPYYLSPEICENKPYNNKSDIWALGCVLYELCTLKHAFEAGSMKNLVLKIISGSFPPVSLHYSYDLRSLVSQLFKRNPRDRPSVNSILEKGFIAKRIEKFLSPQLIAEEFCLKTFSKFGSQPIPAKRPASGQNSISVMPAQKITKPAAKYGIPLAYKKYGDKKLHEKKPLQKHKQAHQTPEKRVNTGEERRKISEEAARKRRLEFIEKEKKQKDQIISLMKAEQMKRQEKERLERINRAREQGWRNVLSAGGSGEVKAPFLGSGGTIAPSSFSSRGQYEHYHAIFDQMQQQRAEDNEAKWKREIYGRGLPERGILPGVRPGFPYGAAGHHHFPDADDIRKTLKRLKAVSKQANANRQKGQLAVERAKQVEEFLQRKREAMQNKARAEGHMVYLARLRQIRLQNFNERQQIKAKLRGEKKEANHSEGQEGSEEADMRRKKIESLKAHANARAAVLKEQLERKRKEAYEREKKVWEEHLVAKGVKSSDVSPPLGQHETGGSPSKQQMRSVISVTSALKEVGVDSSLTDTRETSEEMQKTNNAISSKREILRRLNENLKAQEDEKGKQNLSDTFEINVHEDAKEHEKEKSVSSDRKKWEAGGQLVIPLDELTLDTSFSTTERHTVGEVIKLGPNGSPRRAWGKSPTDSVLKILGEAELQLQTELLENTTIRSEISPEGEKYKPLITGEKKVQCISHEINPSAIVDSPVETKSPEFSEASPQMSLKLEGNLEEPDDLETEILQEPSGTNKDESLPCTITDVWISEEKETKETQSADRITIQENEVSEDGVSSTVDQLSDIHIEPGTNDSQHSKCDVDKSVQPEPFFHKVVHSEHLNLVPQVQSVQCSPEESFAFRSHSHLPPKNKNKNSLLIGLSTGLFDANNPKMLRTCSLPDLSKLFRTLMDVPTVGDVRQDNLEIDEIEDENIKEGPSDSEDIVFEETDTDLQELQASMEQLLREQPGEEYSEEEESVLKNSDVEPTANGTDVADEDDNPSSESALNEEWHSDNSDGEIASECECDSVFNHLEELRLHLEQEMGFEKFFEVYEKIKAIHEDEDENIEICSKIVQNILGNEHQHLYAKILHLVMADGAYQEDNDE
The conditions noted are these: at 0.1 µM.

Test [3] addresses T2, Serine/threonine-protein kinase Nek1 (Homo sapiens). The conditions noted are these: at 1 µM.
The target of test [4] is T3, Serine/threonine-protein kinase Nek2 (Homo sapiens) (UniProt P51955).
T3 sequence (whole entry): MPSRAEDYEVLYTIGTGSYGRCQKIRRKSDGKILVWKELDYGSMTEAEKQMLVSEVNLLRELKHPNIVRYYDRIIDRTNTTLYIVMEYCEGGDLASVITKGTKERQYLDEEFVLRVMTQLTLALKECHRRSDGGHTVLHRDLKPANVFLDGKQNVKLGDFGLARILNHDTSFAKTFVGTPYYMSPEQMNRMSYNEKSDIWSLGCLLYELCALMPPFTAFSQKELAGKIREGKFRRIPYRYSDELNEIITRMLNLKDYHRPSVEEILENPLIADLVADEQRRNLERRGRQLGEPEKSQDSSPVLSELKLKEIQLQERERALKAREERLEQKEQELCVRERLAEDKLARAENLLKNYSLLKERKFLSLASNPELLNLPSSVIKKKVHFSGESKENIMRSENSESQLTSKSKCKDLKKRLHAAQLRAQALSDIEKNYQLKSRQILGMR
The conditions noted are these: at 0.1 µM.

Test [5] has as its target T3, Serine/threonine-protein kinase Nek2 (Homo sapiens). The conditions noted are these: at 1 µM.
Test [6] deals with Serine/threonine-protein kinase Nek6 (Homo sapiens) (UniProt Q9HC98). The settings on record: at 0.1 µM.
For test [7] the target is unchanged. The conditions noted are these: at 1 µM.
The target in test [8] is Serine/threonine-protein kinase Nek7 (Homo sapiens) (UniProt Q8TDX7). The conditions noted are these: at 0.1 µM.
Test [9] has the same target. The conditions noted are these: at 1 µM.
For test [10], the target named is T4, Serine/threonine-protein kinase Nek9 (Homo sapiens) (UniProt Q8TD19).
T4 sequence (whole entry): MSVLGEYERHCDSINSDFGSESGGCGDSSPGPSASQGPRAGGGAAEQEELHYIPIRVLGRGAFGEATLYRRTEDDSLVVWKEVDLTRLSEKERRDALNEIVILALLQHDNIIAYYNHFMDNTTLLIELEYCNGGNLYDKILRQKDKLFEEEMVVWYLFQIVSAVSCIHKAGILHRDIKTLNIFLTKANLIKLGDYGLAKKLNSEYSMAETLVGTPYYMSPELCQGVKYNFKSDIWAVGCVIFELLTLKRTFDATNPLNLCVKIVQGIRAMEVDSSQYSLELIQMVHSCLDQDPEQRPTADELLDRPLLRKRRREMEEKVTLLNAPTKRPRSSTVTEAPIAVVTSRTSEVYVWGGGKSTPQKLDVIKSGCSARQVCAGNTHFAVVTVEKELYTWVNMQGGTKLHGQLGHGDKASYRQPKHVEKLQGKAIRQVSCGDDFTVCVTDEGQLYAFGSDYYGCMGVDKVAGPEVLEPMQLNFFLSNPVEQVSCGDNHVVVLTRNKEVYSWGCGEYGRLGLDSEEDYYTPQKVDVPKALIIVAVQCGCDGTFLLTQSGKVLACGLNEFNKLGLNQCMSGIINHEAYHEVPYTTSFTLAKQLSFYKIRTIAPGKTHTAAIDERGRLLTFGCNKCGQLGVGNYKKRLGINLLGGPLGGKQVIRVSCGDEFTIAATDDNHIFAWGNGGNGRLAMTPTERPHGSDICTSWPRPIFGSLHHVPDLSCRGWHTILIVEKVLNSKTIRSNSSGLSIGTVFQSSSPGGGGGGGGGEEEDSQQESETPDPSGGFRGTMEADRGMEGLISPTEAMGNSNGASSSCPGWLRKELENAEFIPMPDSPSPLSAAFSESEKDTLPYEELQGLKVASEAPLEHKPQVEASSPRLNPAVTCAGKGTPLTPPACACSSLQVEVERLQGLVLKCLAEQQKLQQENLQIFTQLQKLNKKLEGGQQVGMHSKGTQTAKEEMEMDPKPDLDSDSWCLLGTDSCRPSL
The settings on record: at 0.1 µM.

Test [11] concerns the target T4, Serine/threonine-protein kinase Nek9 (Homo sapiens). The settings on record: at 1 µM.
In test [12] the target is Serine/threonine-protein kinase PLK1 (Homo sapiens) (UniProt P53350). The conditions noted are these: at 0.1 µM.
Test [13] shares this target. The settings on record: at 1 µM.
The target of test [14] is T5, Dual specificity protein kinase TTK (Homo sapiens) (UniProt P33981).
T5 sequence (whole entry): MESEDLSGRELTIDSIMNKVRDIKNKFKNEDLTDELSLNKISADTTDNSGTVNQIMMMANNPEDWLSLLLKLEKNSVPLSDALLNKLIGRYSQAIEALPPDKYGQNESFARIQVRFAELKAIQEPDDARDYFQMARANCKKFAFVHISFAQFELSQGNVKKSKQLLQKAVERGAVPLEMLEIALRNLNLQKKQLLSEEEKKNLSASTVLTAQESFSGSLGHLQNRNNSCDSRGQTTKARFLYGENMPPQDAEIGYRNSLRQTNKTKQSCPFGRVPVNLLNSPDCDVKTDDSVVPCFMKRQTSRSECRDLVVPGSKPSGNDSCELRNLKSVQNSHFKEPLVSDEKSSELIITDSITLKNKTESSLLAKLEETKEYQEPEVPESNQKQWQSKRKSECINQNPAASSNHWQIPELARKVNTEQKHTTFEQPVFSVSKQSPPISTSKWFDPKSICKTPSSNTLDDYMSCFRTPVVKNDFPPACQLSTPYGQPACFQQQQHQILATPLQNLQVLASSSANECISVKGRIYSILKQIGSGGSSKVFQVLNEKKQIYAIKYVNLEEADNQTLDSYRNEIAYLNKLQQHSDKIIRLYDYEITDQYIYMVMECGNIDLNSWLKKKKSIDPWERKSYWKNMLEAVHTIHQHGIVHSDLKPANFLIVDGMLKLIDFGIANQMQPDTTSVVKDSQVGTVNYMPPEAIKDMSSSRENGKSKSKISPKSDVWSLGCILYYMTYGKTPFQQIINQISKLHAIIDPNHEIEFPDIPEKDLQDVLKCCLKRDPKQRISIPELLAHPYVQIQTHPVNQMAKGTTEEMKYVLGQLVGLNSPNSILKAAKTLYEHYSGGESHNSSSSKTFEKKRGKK
The settings on record: at 0.1 µM.

In test [15] the test system is T6, Receptor-type tyrosine-protein kinase FLT3 (Homo sapiens), P36888 [D835Y].
T6 sequence (whole entry): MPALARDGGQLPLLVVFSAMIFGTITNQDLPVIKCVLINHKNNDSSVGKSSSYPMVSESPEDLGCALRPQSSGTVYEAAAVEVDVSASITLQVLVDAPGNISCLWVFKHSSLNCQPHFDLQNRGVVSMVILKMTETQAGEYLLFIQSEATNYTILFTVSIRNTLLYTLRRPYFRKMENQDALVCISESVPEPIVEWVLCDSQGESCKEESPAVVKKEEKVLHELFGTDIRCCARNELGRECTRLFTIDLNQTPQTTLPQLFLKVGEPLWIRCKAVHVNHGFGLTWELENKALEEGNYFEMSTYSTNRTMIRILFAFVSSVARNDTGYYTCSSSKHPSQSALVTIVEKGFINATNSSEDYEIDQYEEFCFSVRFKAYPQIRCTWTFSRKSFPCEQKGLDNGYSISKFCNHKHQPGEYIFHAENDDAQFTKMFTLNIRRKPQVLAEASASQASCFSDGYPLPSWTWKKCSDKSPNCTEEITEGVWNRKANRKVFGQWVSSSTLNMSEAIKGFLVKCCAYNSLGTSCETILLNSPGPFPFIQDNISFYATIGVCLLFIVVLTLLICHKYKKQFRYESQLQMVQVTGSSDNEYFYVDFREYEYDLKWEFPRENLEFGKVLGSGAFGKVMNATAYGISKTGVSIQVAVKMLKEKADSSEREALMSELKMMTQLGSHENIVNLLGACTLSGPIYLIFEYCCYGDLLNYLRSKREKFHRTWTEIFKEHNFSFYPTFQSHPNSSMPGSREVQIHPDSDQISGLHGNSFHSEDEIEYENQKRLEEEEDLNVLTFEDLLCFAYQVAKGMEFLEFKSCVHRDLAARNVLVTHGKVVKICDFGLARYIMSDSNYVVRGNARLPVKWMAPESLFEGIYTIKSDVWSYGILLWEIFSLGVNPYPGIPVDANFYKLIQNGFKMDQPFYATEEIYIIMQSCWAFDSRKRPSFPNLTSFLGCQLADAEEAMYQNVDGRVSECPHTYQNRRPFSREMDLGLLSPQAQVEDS
The conditions noted are these: at 1 µM.

In test [16] the target is Vascular endothelial growth factor receptor 3 (Homo sapiens) (UniProt P35916). The conditions noted are these: at 0.1 µM.
Test [17] shares this target. The settings on record: at 1 µM.
Test [18] addresses Macrophage colony-stimulating factor 1 receptor (Homo sapiens) (UniProt P07333). The conditions noted are these: at 0.1 µM.
Test [19] shares this target. The conditions noted are these: at 1 µM.
In test [20] the target is Tyrosine-protein kinase Fyn (Homo sapiens) (UniProt P06241). The conditions noted are these: at 0.1 µM.
Tyrosine-protein kinase Fyn (Homo sapiens), sequence (P06241 2-537 limits assumed): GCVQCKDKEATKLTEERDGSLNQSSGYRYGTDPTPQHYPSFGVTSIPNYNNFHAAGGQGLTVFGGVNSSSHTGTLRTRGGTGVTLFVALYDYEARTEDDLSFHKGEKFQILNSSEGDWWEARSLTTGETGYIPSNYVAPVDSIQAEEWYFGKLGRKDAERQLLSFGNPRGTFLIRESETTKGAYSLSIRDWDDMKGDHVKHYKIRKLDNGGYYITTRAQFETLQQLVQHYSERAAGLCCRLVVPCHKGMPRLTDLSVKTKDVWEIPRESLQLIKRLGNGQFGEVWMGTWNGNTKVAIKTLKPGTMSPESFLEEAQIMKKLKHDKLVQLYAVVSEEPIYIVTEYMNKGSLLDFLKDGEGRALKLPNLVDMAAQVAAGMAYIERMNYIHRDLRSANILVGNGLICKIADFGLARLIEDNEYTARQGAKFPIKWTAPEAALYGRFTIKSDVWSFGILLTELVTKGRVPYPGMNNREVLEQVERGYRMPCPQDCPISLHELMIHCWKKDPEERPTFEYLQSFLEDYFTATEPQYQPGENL

Serine/threonine-protein kinase Nek6 (Homo sapiens), sequence (Q9HC98 whole entry): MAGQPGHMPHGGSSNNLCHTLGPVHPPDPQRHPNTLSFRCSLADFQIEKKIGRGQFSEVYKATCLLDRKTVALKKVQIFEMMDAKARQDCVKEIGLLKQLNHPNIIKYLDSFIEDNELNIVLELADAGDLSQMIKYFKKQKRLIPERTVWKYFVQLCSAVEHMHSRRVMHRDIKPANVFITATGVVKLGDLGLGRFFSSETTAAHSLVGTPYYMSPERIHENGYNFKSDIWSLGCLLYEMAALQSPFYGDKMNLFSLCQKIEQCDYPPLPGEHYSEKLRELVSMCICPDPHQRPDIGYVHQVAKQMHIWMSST
Serine/threonine-protein kinase PLK1 (Homo sapiens), sequence (P53350 whole entry): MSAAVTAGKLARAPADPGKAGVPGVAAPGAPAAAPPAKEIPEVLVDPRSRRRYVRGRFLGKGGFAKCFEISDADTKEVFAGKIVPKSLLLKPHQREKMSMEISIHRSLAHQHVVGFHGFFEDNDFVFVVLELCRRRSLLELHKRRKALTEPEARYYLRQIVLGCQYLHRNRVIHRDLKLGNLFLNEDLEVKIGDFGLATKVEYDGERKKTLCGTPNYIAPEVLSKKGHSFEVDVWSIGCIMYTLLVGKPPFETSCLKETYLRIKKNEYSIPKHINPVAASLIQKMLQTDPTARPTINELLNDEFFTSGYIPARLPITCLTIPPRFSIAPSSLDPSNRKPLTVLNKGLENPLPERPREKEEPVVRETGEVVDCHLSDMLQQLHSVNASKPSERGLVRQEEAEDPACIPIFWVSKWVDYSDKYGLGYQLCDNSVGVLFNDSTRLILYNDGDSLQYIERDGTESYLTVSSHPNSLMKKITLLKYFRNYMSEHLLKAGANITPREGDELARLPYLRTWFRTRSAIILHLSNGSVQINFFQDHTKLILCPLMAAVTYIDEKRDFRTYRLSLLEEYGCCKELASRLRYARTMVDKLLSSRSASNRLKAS
Vascular endothelial growth factor receptor 3 (Homo sapiens), sequence (P35916 whole entry): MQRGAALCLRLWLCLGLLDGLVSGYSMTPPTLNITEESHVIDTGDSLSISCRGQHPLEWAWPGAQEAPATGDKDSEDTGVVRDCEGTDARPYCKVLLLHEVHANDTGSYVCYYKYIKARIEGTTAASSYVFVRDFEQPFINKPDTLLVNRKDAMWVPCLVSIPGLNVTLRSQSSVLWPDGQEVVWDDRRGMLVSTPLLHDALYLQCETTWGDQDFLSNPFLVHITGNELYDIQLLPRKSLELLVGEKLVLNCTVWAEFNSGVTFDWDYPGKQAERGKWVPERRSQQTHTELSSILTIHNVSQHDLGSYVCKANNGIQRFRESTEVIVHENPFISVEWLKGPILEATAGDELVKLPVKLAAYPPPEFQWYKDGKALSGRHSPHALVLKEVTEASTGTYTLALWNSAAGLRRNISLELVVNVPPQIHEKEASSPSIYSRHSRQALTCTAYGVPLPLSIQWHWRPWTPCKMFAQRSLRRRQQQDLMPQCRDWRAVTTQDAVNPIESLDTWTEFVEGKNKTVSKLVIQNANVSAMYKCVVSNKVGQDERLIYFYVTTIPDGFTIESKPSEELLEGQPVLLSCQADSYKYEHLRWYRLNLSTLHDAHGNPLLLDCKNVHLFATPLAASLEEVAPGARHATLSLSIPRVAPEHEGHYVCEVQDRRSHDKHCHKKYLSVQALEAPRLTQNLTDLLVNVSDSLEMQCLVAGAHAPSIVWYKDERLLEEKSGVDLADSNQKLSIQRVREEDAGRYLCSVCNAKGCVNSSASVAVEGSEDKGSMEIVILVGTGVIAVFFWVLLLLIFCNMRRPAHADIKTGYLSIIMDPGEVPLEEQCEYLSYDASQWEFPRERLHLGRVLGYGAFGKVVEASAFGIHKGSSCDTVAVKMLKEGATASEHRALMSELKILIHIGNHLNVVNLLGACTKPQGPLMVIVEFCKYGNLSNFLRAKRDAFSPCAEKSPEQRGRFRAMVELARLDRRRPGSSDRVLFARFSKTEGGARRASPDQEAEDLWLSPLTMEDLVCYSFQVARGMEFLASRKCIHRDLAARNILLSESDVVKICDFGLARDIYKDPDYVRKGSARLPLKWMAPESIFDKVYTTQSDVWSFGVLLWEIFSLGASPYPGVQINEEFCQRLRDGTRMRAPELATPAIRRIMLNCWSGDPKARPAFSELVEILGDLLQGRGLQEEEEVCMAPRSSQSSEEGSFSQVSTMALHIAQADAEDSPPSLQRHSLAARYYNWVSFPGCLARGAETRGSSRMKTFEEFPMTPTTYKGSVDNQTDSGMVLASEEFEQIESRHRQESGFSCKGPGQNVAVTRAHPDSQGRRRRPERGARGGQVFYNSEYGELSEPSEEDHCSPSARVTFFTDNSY
Serine/threonine-protein kinase Nek7 (Homo sapiens), sequence (Q8TDX7 whole entry, looked up): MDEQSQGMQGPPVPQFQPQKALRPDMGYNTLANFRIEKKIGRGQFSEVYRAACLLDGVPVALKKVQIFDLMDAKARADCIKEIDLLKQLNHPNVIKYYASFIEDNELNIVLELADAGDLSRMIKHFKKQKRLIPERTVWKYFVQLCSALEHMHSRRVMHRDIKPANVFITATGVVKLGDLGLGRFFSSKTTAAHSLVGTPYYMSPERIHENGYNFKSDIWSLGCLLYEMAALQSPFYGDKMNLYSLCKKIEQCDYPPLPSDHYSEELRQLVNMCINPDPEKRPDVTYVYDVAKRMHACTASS
Macrophage colony-stimulating factor 1 receptor (Homo sapiens), sequence (P07333 whole entry): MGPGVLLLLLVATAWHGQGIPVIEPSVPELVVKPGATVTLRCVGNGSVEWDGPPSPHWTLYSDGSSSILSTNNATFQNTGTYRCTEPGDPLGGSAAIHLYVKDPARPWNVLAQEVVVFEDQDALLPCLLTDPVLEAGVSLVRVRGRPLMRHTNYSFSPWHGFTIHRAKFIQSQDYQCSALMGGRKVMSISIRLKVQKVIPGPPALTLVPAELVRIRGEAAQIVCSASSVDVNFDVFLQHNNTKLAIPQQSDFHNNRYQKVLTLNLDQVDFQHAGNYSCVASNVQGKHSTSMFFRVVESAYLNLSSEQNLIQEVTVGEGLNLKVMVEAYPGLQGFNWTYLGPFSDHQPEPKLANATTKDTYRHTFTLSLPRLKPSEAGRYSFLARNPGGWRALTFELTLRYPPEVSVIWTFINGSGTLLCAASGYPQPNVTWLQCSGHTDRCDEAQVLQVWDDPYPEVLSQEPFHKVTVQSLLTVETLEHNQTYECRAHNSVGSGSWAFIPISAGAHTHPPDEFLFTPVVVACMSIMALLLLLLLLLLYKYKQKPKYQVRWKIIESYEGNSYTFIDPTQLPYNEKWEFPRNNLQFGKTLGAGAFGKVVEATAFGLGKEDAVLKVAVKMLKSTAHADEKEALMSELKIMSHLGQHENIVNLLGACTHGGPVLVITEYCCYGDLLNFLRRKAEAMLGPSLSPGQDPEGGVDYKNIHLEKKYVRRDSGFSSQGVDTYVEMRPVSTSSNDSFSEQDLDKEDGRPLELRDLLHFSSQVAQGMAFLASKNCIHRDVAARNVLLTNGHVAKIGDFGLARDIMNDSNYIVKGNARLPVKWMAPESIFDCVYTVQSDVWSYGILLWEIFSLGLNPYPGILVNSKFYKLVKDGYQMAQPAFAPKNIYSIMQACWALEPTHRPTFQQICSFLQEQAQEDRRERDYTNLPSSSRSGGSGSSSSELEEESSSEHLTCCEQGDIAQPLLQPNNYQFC

Broadly, the inhibition is the drop in the measured response relative to a control, in per cent. As to `COc1ccc(C2=C(N3CCc4ccccc43)C(=O)NC2=O)cc1`, the inhibition stood at 19.1% in test [1]; 2.77% in test [2]; 5.54% in test [3]; 5.3% in test [4]; 6.47% in test [5]; 2.74% in test [6]. In addition, the inhibition came to 1.65% in test [7]; 3.11% in test [8]; 3.74% in test [9]; 11.3% in test [10]; 7.64% in test [11]; 4.84% in test [12]. For the same compound, the inhibition in test [13] amounted to 4.9%; in test [14], 9.59%; in [15], 3.5%; in [16] it was 1.33%; in test [17], 3.21%; in [18], 2.49%. Also, the inhibition in [19] was 4.23%; in test [20], 2.77%.
For `Nc1nccc(-c2c(-c3ccc(F)cc3)ncn2C2CCC(O)CC2)n1` (stereo not given), the inhibition in [1] was -2.64%; in test [2] it was -1.36%; in [3], 0.03%; in [4], -2.37%; in [5], -3.67%; in test [6], -4.15%. The inhibition in test [7] is -1.66%; in test [8] it was -2.24%; in [9], -4.78%; in test [10], 2.41%; in test [11], -1.68%; in [12] it was -2.32%. Also, the inhibition in [13] is -1.2%; in [14], -4.27%; in [15], 0.98%; in [16], 1.39%; in [17], -0.22%; in test [18], 2.19%. The values for the inhibition in [19] and in test [20] were 14.7% and 1.57%, respectively.
